tim23-1 inh: growth inhibitors of tim23-1 mutant yeast | S. cerevisiae tim23-1 growth, BacTiter-Glo luminescence, 24 h | inhibition, % at 20 µM | actives 1.3% (n = 330,000);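 active = growth inhibition of the mutant yeast at or above 50%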;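 note: temperature-sensitive mutant grown at 25 °C; plate controls were DMSO-treated mutant yeast for no effect and medium wells lacking yeast for full effect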
PfHsp90 set2: growth inhibition of yeast expressing Plasmodium Hsp90. S. cerevisiae expressing PfHsp90, BacTiter-Glo ATP, 48 h; yeast lacking PDR1 and PDR3 efflux regulators. inhibition, % at 9.4 µM. actives 0.32% (n = 310,000). AID 504621;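 active = every replicate shows inhibition above about 80%, whatever the replicate mean, limit read from the data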;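 note: 0% = DMSO neutral controls and 100% = 20 µM radicicol positive controls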
TIM10 inh: inhibits growth of TIM10 yeast strain | inhibition, % at 10 µM | actives 1.4% (n = 330,000) | AID 463195 | S. cerevisiae TIM10 strain growth, BacTiter-Glo luminescence, 24 h;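 active = inhibition of 40% or more at the single tested concentration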;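 note: wild-type TIM10 isogenic control strain grown at permissive 25 °C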
SKKanGAS inh: inhibitors of SKKanGAS S. pyogenes growth in kanamycin (SK-promoter or general growth effect) | BacTiter-Glo, 6 h | actives 1.3% (n = 300,000) | inhibition, % at 7.5 µM;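 active = mean replicate score, as percent of positive control median, at least 50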;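 note: strain carries kanamycin resistance gene driven by streptokinase promoter and grows in 40 µg/ml kanamycin; loss of luminescence reflects streptokinase promoter inhibition or plain growth inhibition; 0% = median of DMSO wells and 100% = positive control at its reference dose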
V-ATPase pH: regulators of yeast V-ATPase proton transport. S. cerevisiae, pHLuorin cytosolic pH fluorescence. response, % at 10 µM. actives 0.37% (n = 350,000). AID 504577; in the data active = response mostly above about 7.3%, no sharp cut-off; inactive = mostly below about 5.4%; note: actives read high
tim10-1 inh: growth inhibitors of tim10-1 mutant yeast | S. cerevisiae tim10-1 ts strain growth, BacTiter-Glo, 24 h | inhibition, % at 20 µM | actives 2.2% (n = 330,000) | AID 463190;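 active = inhibition of at least 40%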;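 note: mutant grown at 25 °C; 0% = DMSO wells with yeast and 100% = wells holding no yeast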
tim10-1 confirm: tim10-1 yeast growth inhibition, confirmed; AID 463213; actives 56% (n = 7,400); S. cerevisiae tim10-1 ts strain growth, BacTiter-Glo, 24 h; inhibition, % at 20 µM; shares compounds with tim10-1 inh;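 active = inhibition of yeast growth at or above a set limit in either of two repeat tests at 20 µM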;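 note: tim10-1 mutant grown at permissive 25 °C to find synthetic lethal compounds; 0% = DMSO yeast wells and 100% = medium wells without yeast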
An asterisk follows results filed as active. In the library only some 4.6% were active in any assay of this set; here they are far more common.

`O=C(NNC(=S)Nc1cccc(Cl)c1)c1ccccc1OC(F)F` gave tim23-1 inh 33, PfHsp90 set2 -9, TIM10 inh 4, SKKanGAS inh -7, V-ATPase pH -1, tim10-1 inh 43* and tim10-1 confirm 28.
FC(F)C(F)(F)C(F)(F)C(F)(F)c1cc(-c2ccccc2)n[nH]1 was read as tim23-1 inh 47, PfHsp90 set2 -30, TIM10 inh 39, SKKanGAS inh 12, V-ATPase pH -4, tim10-1 inh 48* and tim10-1 confirm 30*.
`O=C1CN(Cc2ccccc2)C(=NCc2ccco2)S1` gave tim23-1 inh 34, PfHsp90 set2 6, TIM10 inh 4, SKKanGAS inh -5, V-ATPase pH -2, tim10-1 inh 45* and tim10-1 confirm 20.
N#CC(C#N)=Cc1cc2ccccc2nc1N1CCOCC1 was read as tim23-1 inh 49, PfHsp90 set2 -31, TIM10 inh 26, SKKanGAS inh -5, V-ATPase pH -1, tim10-1 inh 44* and tim10-1 confirm 21.
Screening COc1ccc(OCC(O)CNC(C)c2ccccc2)cc1 (stereo not drawn) returned tim23-1 inh 18, PfHsp90 set2 21, TIM10 inh -18, SKKanGAS inh 0, V-ATPase pH -1, tim10-1 inh 42* and tim10-1 confirm 2.
`N/C(=N\OC(=O)c1ccc(Cl)cc1)c1cccnc1` gave tim23-1 inh 50, PfHsp90 set2 17, TIM10 inh 33, SKKanGAS inh -4, V-ATPase pH -1, tim10-1 inh 65* and tim10-1 confirm 62*.
CCOC(=O)c1ccc(NS(=O)(=O)c2ccc3c(c2)NC(=O)CCS3)cc1 was read as tim23-1 inh 2, PfHsp90 set2 -105, TIM10 inh -5, SKKanGAS inh 2, V-ATPase pH 0 and tim10-1 inh 10.
For O=C(Nc1cccc(C(F)(F)F)c1)C1CCCN(c2ncccn2)C1 (stereo not drawn) the results were tim23-1 inh 23, TIM10 inh 29, SKKanGAS inh 1, V-ATPase pH 0, tim10-1 inh 42* and tim10-1 confirm 36*.
Screening Cc1ccc(CN2CCCN(Cc3cc(C)ccc3C)S2(=O)=O)cc1 returned tim23-1 inh 12, PfHsp90 set2 14, TIM10 inh -3, SKKanGAS inh 45, V-ATPase pH 3 and tim10-1 inh 19.
C/C(=N\NC(=S)Nc1ccc(C)c(C)c1)c1ccc(N2CCOCC2)cc1 was read as tim23-1 inh 48, PfHsp90 set2 -4, TIM10 inh 31, SKKanGAS inh 24, V-ATPase pH 1, tim10-1 inh 41* and tim10-1 confirm 25.
For Cc1ccc2cc(C)c3nnc(SCC(=O)c4cccs4)n3c2c1C the results were tim23-1 inh 38, PfHsp90 set2 5, TIM10 inh 16, SKKanGAS inh 3, V-ATPase pH 3, tim10-1 inh 40* and tim10-1 confirm 15.
For N#Cc1c(-c2ccc(F)cc2)ccnc1N1CCOCC1 the results were tim23-1 inh -1, PfHsp90 set2 -13, TIM10 inh -4, SKKanGAS inh 1, V-ATPase pH 4 and tim10-1 inh -4.
`O=C(NC(=S)Nc1ccccc1[N+](=O)[O-])c1cncc(Br)c1` gave tim23-1 inh 45, PfHsp90 set2 -32, TIM10 inh 17, SKKanGAS inh 8, V-ATPase pH 3, tim10-1 inh 40 and tim10-1 confirm 14.
For Brc1ccc(-c2cn3nc4c(nc3n2)CCCC4)cc1 the results were tim23-1 inh 16, TIM10 inh 2, SKKanGAS inh 11, V-ATPase pH -1 and tim10-1 inh 20.
CN(Cc1ccccc1)C(=O)c1[nH]cnc1C(=O)Nc1ccccc1F was read as V-ATPase pH -1.
`N#C/C(=C\c1cccc(O)c1)C(=O)Nc1ccc2c(c1)OCCO2` gave tim23-1 inh 38, PfHsp90 set2 -14, TIM10 inh 38, SKKanGAS inh 10, V-ATPase pH -1 and tim10-1 inh 20.
Screening C=C1/C=C(\C)[C@](C)(O)C[C@H](O)CC(=O)[C@H](O)[C@@H](O)[C@H](C)C[C@H](C)OC(=O)/C(C)=C/CC/C=C/[C@@H]2O[C@H]2C[C@H](C)C1 returned tim23-1 inh 4, TIM10 inh 32 and tim10-1 inh -33.
`C/C(CC(=O)Nc1cccc(Cl)c1Cl)=N\NC(=O)c1ccccc1Br` gave tim23-1 inh 31, PfHsp90 set2 -16, TIM10 inh 23, SKKanGAS inh 0, V-ATPase pH 2 and tim10-1 inh 27.
CC1CCCCN1C(=O)c1cccc(NC2=C(Cl)C(=O)N(Cc3ccccc3)C2=O)c1 (stereo not drawn) was read as tim23-1 inh 49, TIM10 inh 35, V-ATPase pH 0, tim10-1 inh 51* and tim10-1 confirm 35*.
`Cc1ccc2oc(C(=O)N(Cc3ccc(N(C)C)cc3)CC3CCCO3)c(C)c2c1` (stereo not drawn) gave tim23-1 inh 37, PfHsp90 set2 -4, TIM10 inh 1, SKKanGAS inh -2, V-ATPase pH 3, tim10-1 inh 40 and tim10-1 confirm -11.
Cc1ccc(S(=O)(=O)N2Cc3ccccc3CC2C(=O)NC(C)(C)C)cc1 (stereo not drawn) was read as tim23-1 inh 37, PfHsp90 set2 16, TIM10 inh 12, SKKanGAS inh 4, V-ATPase pH 4 and tim10-1 inh 28.
Screening O=C(Nc1ccc(NC(=O)c2cccs2)cc1)c1cccs1 returned tim23-1 inh -3, PfHsp90 set2 10, TIM10 inh -7, SKKanGAS inh -1, V-ATPase pH -4 and tim10-1 inh -45.
Screening Cc1cccc(CSC(Nc2ccc(F)cc2)=C(C#N)C#N)c1 returned tim23-1 inh 25, PfHsp90 set2 -1, TIM10 inh 24, SKKanGAS inh 20, V-ATPase pH -1, tim10-1 inh 44* and tim10-1 confirm 28.
Screening CC(C)OC(=O)c1ccc2nc3ccccc3nc2c1 returned tim23-1 inh 20, PfHsp90 set2 -102, TIM10 inh 2, SKKanGAS inh 15, V-ATPase pH 3, tim10-1 inh 41* and tim10-1 confirm 11.
Oc1ccc(CN2CCN(c3ccccc3)CC2)c2cccnc12 was read as tim23-1 inh 18, PfHsp90 set2 12, TIM10 inh -34, SKKanGAS inh 55*, V-ATPase pH 4, tim10-1 inh 66* and tim10-1 confirm -37.
`COC(=O)c1ccc(/C=C2\N=C(SC)SC2=O)cc1` gave tim23-1 inh 34, PfHsp90 set2 -4, TIM10 inh -31, SKKanGAS inh 3, V-ATPase pH 4 and tim10-1 inh 11.
`CC(Oc1ccc(F)cc1)C(=O)Nc1ccccc1N1CCCCC1` (stereo not drawn) gave tim23-1 inh 26, PfHsp90 set2 2, TIM10 inh 3, SKKanGAS inh inconclusive, V-ATPase pH -2 and tim10-1 inh 13.

Assay outcomes: PubChem BioAssay, several laboratories
